Inconclusive results are not listed. Where a call stands in place of a potency, no number is given. Unmarked numbers belong to inactive results. Activity calls are given as the source filed them. Calls follow the shape of the dose curve; as a rule, active = well fitted curve in the direction sought with a large enough effect; inconclusive = small, poorly fitted or top-dose-only effect, or another doubt; inactive = no such curve, though single readings can be large; an effect the other way counts as inactive or inconclusive.
Assays:
[1] = target: Aldehyde dehydrogenase, mitochondrial (Homo sapiens) (UniProt P05091); assay: qHTS for Inhibitors of the Aldehyde Dehydrogenase Family (ALDH2) Primary screen (AID 2061308); also: nearly all actives have a fitted effect of over 55% in size
[2] = target: Retinaldehyde dehydrogenase 3 (Homo sapiens) (UniProt P47895); assay: qHTS for Inhibitors of the Aldehyde Dehydrogenase Family (ALDH1A3) Confirmatory screens (AID 2061311); also: nearly all actives have a fitted effect of over 60% in size; also: potency is read from the fitted curve at half-maximal effect
[3] = target: Retinaldehyde dehydrogenase 3 (Homo sapiens) (UniProt P47895); assay: qHTS for Inhibitors of the Aldehyde Dehydrogenase Family (ALDH1A3) Primary screen (AID 2061315); also: potency is read from the fitted curve at half-maximal effect
[4] = target: Aldehyde dehydrogenase 1A1 (Homo sapiens) (UniProt P00352); assay: qHTS for Inhibitors of the Aldehyde Dehydrogenase Family (ALDH1A1) Confirmatory screens (AID 2061316); also: nearly all actives have a fitted effect of over 65% in size; also: potency is read from the fitted curve at half-maximal effect
[5] = BET inhibitor-based combinations targeting novel dependencies in MECOM-rearranged (r) AML: SET-2 cell line (AID 2202231); conditions: SET-2 AML cells viability, CellTiter-Glo luminescence, 48 h; viability: stronger effect = lower value, series mostly up to about 46 µM; also: nearly all actives have a fitted effect of over 35% in size
Procedure, shortened: (§1)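 Each compound was tested at eleven concentrations on cells seeded at 500/well. After two days' incubation, ATP-based luminescence reported viability; responses relative to DMSO and blank wells yielded AUC and cell-line-centred Z-AUC.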

[6] = BET inhibitor-based combinations targeting novel dependencies in MECOM-rearranged (r) AML: OCI-AML3 cell line (AID 2202232); conditions: Potency: OCI-AML3 viability; also: series mostly up to about 46 µM; nearly all actives have a fitted effect of over 35% in size
Procedure, shortened: as §1

[7] = BET inhibitor-based combinations targeting novel dependencies in MECOM-rearranged (r) AML: MV-4-11 cell line (AID 2202233); also: nearly all actives have a fitted effect of over 45% in size
Procedure, shortened: (§2)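 First, 500 cells per well were seeded; next, drugs were pinned as 11-point doses; then plates sat 48 hr in the incubator; finally CellTiter-Glo was added and luminescence read, with AUC and Z-AUC computed.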

[8] = BET inhibitor-based combinations targeting novel dependencies in MECOM-rearranged (r) AML: HNT-34 cell line (AID 2202234); also: nearly all actives have a fitted effect of over 35% in size
Procedure, shortened: as §2

[9] = BET inhibitor-based combinations targeting novel dependencies in MECOM-rearranged (r) AML: UCSD-AML1 cell line (AID 2202235); also: series mostly up to about 46 µM; nearly all actives have a fitted effect of over 40% in size
Procedure, shortened: as §2

[10] = BET inhibitor-based combinations targeting novel dependencies in MECOM-rearranged (r) AML: AML-191 cell line (AID 2202236; also: nearly all actives have a fitted effect of over 35% in size)
Procedure, shortened: as §1

[11] = BET inhibitor-based combinations targeting novel dependencies in MECOM-rearranged (r) AML: AML-194 cell line (AID 2202237; also: nearly all actives have a fitted effect of over 40% in size)
Procedure, shortened: as §1

[12] = target: Retinaldehyde dehydrogenase 3 (Homo sapiens) (UniProt P47895); assay: qHTS for Inhibitors of the Aldehyde Dehydrogenase Family (ALDH1A3) Validation screen (AID 2061312); also: nearly all actives have a fitted effect of over 45% in size

SMILES: COCCOc1cnc2ccn([C@H](C)c3nnc4c(F)cc(-c5cnn(C)c5)cn34)c(=O)c2c1
- Potency [1]: inactive
- Potency [2]: 12.7 µM (active)
- Potency [3]: inactive
- Potency [4]: 25.2 µM (active)
- viability [5]: 70.9%
- Potency [6]: inactive
- Potency [7]: inactive
- Potency [8]: inactive
- Potency [9]: inactive
- Potency [10]: inactive
- Potency [11]: inactive

SMILES: OC1CCC(Nc2ncc3nc(Nc4c(F)cc(F)cc4F)n([C@H]4CCOC4)c3n2)CC1 (stereo partly specified)
- Potency [1]: inactive
- Potency [12]: inactive
- Potency [3]: inactive

SMILES: CN(c1nccc(=O)[nH]1)C1CCN(c2nc3ccccc3n2Cc2ccc(F)cc2)CC1
- Potency [1]: inactive
- Potency [12]: inactive
- Potency [3]: inactive

SMILES: NC(=O)N1CCC(CC(=O)N2CCC(C3c4ncc(Br)cc4CCc4cc(Cl)cc(Br)c43)CC2)CC1 (stereo unspecified)
- Potency [1]: inactive
- Potency [12]: inactive
- Potency [3]: inactive

SMILES: COc1ccc(C2NC(=O)c3ccccc3N2)cc1COc1ccc(NC(C)=O)cc1 (stereo unspecified)
- Potency [1]: inactive
- Potency [2]: inactive
- Potency [3]: inactive

SMILES: Cc1cc(C)nc(NC(=S)N2CCN(c3cccc4[nH]ccc34)CC2)c1
- Potency [1]: inactive
- Potency [2]: 7.12 µM (active)
- Potency [3]: inactive
- Potency [4]: 8.96 µM (active)

SMILES: C[C@@H](O[C@H]1OCCN(Cc2n[nH]nc2CN(C)C)[C@H]1c1ccc(F)cc1)c1cc(C(F)(F)F)cc(C(F)(F)F)c1
- Potency [1]: inactive
- Potency [12]: inactive
- Potency [3]: inactive

SMILES: CC(=O)NC(c1cccs1)c1cc(Br)c2cccnc2c1O (stereo unspecified)
- Potency [1]: inactive
- Potency [2]: 10.1 µM (active)
- Potency [3]: inactive

SMILES: CC[C@H](/C=C/[C@@H](C)[C@H]1CC[C@H]2[C@@H]3CC=C4C[C@@H](O)CC[C@]4(C)[C@H]3CC[C@]12C)C(C)C
- activity change, negative = inhibition [1]: -2.53% [at 5.59 µM]
- activity change, negative = inhibition [12]: -13.7% [at 9.14 µM]
- activity change, negative = inhibition [3]: 15.3% [at 5.59 µM]

SMILES: COc1ccccc1OCCNCC(O)CCOc1cccc2[nH]c3ccccc3c12 (stereo unspecified)
- Potency [1]: inactive
- Potency [12]: inactive
- Potency [3]: inactive

SMILES: COc1cc(O)ccc1OCCNCC(O)COc1cccc2[nH]c3ccccc3c12 (stereo unspecified)
- Potency [1]: inactive
- Potency [2]: 12.7 µM (active)
- Potency [3]: 3.16 µM (active)

SMILES: Cc1cc(C)nc(NC(=S)N2CCN(c3ccc4nonc4c3)CC2)c1
- Potency [1]: inactive
- Potency [2]: 15.9 µM (active)
- Potency [3]: inactive
- Potency [4]: 11.3 µM (active)

SMILES: COc1cccc(CNc2ccc(S(=O)(=O)Nc3cccc4ccncc34)cc2)c1O
- Potency [1]: inactive
- Potency [2]: 22.5 µM (active)
- Potency [3]: inactive
- Potency [4]: inactive

SMILES: O=C1Cc2c([nH]c3ccc(Br)cc23)-c2ncccc2N1
- Potency [1]: inactive
- Potency [12]: inactive
- Potency [3]: inactive

SMILES: CCN(Cc1ccccc1)C(=O)Cn1c(=O)n(C)c2cnc(-c3ccccc3)nc21
- Potency [1]: inactive
- Potency [12]: inactive
- Potency [3]: inactive

From PubChem BioAssay (NCATS)
